Screening data deposited in PubChem by National Center for Advancing Translational Sciences (NCATS).
12-LOX inh: Primary qHTS assay for inhibitors of human arachidonate 12S-lipoxygenase (ALOX12): Round 2; purified 12hLO, xylenol orange hydroperoxide absorbance; actives 1.1% (n = 580,000); Potency, µM (series often up to 108 µM), without a hit: top-dose activity change, negative = inhibition, usual class: inhibitors; Polyunsaturated fatty acid lipoxygenase ALOX12 (Homo sapiens), P18054; further: potency means the concentration at half of the fitted maximal effect; on the % scale 0 is the no-effect control and ±100 the full control effect
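Purified human 12hLO (150 nM final) in 25 mM Hepes, 0.01% Triton X-100, pH 7.0 was preincubated 15 min at room temperature with compound. Then 40 uM arachidonic acid was added, 30 min. Hydroperoxide was read by Fe-XO absorbance ratio 573/405 nm.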
Pol kappa inh: qHTS for Inhibitors of Polymerase Kappa. purified Pol kappa, fluorescent DNA synthesis assay, 10 min. Potency, µM (top dose mostly 107 µM), without a hit: at the highest dose activity, negative = inhibition, actives largely listed as inhibitors. actives 0.53% (n = 400,000). AID 588579, 2011; further: potency means the concentration at half of the fitted maximal effect; on the % scale 0 is the no-effect control and ±100 the full control effect
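Here, compound and 10 nM enzyme are combined for 15 min at room temperature; adding 50 nM substrate (final) starts DNA synthesis, tracked by fluorescence at 0 and 10 min against buffer-only wells.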
PI5P4K alpha inh: qHTS for Inhibitors of phosphatidylinositol 5-phosphate 4-kinase (PI5P4K). Phosphatidylinositol 5-phosphate 4-kinase type-2 alpha (Homo sapiens), P48426. PI5P4Kalpha enzyme, ADP-Glo luminescence, 60 min; stronger effect = lower value. max response, %. actives 1.2% (n = 330,000). AID 652105, 2013; active means max response of -50% or lower; inconclusive means between -30% and -50%; inactive means -30% or higher; further: value at the top dose of about 77 µM; on the % scale 0 is the no-effect control and ±100 the full control effect
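Luminescence from ADP-Glo served as readout of PI5P4Kalpha activity in a qHTS format. Reaction: enzyme, substrate, compound, ATP at 5 microM final, 60 min at RT.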
POLI inh: qHTS for Inhibitors of Polymerase Iota. Pol iota fluorescent replication assay, 10 min. actives 1% (n = 390,000). DNA polymerase iota (Homo sapiens), Q9UNA4. Potency, µM (highest dose often 115 µM), inactives show top-dose activity, negative = inhibition, actives largely listed as inhibitors; further: potency means the concentration at half of the fitted maximal effect
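Fluorescent replication assay read twice, at 0 min and 10 min after adding 50 nM (final) substrate. Enzyme (10 nM) and compounds were first incubated 15 min at room temperature; enzyme-free buffer wells were negative controls.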
Pol beta inh: qHTS Assay for Inhibitors of DNA Polymerase Beta. Potency, µM (highest dose often 114 µM), without a hit: top-dose activity change, negative = inhibition, most hits filed as inhibitors. actives 1.3% (n = 340,000). P06746. AID 485314, 2010. Pol beta primer extension/strand displacement, fluorescence kinetic; further: potency means the concentration at half of the fitted maximal effect; on the % scale 0 is the no-effect control and ±100 the full control effect
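Human Pol beta at 10 nM; strand-displacement substrate 50 nM final. Compound exposure 15 min at room temperature before start, reaction 10 min at room temperature.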
Pol eta inh: qHTS for Inhibitors of Polymerase Eta. recombinant Pol eta, fluorescent DNA replication assay. Potency, µM (series often up to 114 µM), inactives show at the highest dose activity change, negative = inhibition, actives largely listed as inhibitors. actives 1.2% (n = 390,000). AID 588591, 2011; further: potency means the concentration at half of the fitted maximal effect; on the % scale 0 is the no-effect control and ±100 the full control effect
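Pol eta at 10 nM preincubated with compounds 15 min at room temperature; reaction started with fluorescent substrate (50 nM final) and read kinetically at 0 and 10 min.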
TbPGK inh: qHTS for inhibitors of Phosphogylcerate Kinase: Hit Validation Screen. shares compounds with Pol kappa inh. TbPGK coupled GAPDH assay, Kinase-Glo luminescence. actives 79% (n = 500). Potency, µM (doses to about 57.5 µM), for inactives: at the highest dose activity change, negative = inhibition, usual class: inhibitors; further: potency means the concentration at half of the fitted maximal effect; on the % scale 0 is the no-effect control and ±100 the full control effect; nearly all actives have a fitted effect of over 65% in size
Target sequence (P07378 whole entry, looked up): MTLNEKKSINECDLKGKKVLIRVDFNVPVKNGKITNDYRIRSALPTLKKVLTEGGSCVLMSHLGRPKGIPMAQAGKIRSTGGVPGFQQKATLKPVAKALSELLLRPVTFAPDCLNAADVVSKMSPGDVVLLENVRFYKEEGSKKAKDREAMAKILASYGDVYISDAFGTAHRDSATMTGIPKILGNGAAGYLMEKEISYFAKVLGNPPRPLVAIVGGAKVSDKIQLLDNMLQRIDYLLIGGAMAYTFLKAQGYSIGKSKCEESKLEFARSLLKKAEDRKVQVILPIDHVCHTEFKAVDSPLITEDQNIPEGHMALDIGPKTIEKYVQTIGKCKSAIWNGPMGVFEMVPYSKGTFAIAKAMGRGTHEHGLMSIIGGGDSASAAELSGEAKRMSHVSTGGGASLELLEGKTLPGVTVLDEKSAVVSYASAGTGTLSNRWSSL
POLI cherry-pick: qHTS for Inhibitors of Polymerase Iota: Confirmatory Assay for Cherry-picked Compounds; shares compounds with Pol kappa inh; Pol iota primer extension, TAMRA/BHQ fluorescence; Potency, µM, usual class: inhibitors; actives 77% (n = 1,500); further: potency means the concentration at half of the fitted maximal effect
The depositor's hits bear a star; ? = inconclusive; · = no result shown; ! = a repeat was not active; [ ] = remark or other dose. The list is not random: actives were taken first. Their share in the collection is about 2.9%. Unless noted, the call rests on the fitted dose curve; in most records, active means well fitted curve in the direction sought with a large enough effect; inconclusive means small, poorly fitted or top-dose-only effect, or another doubt; inactive means no such curve, though single readings can be large; an effect the other way counts as inactive or inconclusive.

SMILES	12-LOX inh	Pol kappa inh	PI5P4K alpha inh	POLI inh	Pol beta inh	Pol eta inh	TbPGK inh	others
COc1ccc(/C=C/c2nc3ccccc3n2C)cc1	1.3%	-13.9%	-62.5*	139.5%	0.4%	-1.3%	4.11µM*
CC(C)NC(=O)CCNC(=O)N1CCN(C(=O)c2cc3ccccc3[nH]2)CC1	21.1%	·	·	·	·	·	·
Cc1nn(CC(=O)Nc2nc3c(C)cccc3s2)c(=O)c2ccccc12	-3.1%	·	·	·	·	·	·
CC(=O)c1ccccc1NC(C(=O)Nc1ccc2c(c1)OCCO2)c1cccs1 (centres undefined)	-0.8%	·	·	·	·	·	·
CN(C)c1ccc(NC(=O)c2ccc[n+]([O-])c2)cn1	4.9%	·	·	·	·	·	·
O=C(O)c1cc(N2C(=O)C=CC2=O)cc(N2C(=O)C=CC2=O)c1	-23.7%	2.24µM*	-77.7*	1.12µM*	·	2.24µM*	?
CN(C)c1ccc(/C=C/c2ccc3c4ccccc4ccc3[n+]2-c2ccccc2)cc1	?	44.7µM*!	-87.1*	20µM*	11.2µM*	22.4µM*	29.1µM*
Cc1cc(C)c2c(N)c3cccc(C)c3nc2n1	-10.4%	?	-5.9	?	12.6µM*	-18.7%	·	POLI cherry-pick=33.6*
Cc1ccc(/C=C(\CCC(=O)O)c2nc3ccccc3s2)cc1[N+](=O)[O-]	-19.6%	-15.2%	-11.3	4.1%	3.5%	-10.6%	·
COc1ccc(N/C=C2\CCc3ccccc3C2=O)cc1	?	-7.3%	?	9.3%	20.1%	-15.0%	16.3µM*
O=C(O)CCCCN1C(=O)/C(=C\c2ccc(OCc3ccccc3)c(OCc3ccccc3)c2)SC1=S	0.0%	?	-0.2	?	44.7µM*	20µM*	·	POLI cherry-pick=42.3*
CN(C)c1ccc(/C=C/c2nccc3ccccc23)cc1	·	-13.7%	·	21.1%	·	·	·
CCN1CCN(C(=O)c2cc3ccccc3oc2=O)CC1	-16.2%	·	·	·	·	·	·
Cc1ccc(-c2nc3ccccc3o2)cc1NC(=S)NC(=O)/C=C/c1ccco1	-14.6%	-17.6%	?	?	39.8µM*	22.4µM*	·	POLI cherry-pick=?
N/C(=N/OC(=O)c1ccccc1Cl)c1nonc1N	-15.5%	-2.9%	-24.4	27.4%	37.2%	-6.6%	11.6µM*
N=C1SCC(=O)N1c1ccccc1Cl	2.6%	-8.5%	-8.7	-2.6%	5.5%	16.5%	·
CCOc1ccc(/C=N/NC(=O)c2cc3c(OC)cccc3[nH]2)cc1	-18.9%	-36.6%	-0.3	25.1µM*	50.1µM*	?	·	POLI cherry-pick=?
CC(C)(C)c1nnc2sc(SCC(=O)c3ccccc3)nn2c1=O	53.6%	2.4%	9.6	5.2%	-0.9%	-10.0%	·
O=C(OCc1cc(=O)n2nc(-c3cccs3)sc2n1)c1ccc(F)cc1	-8.3%	-38.9%	·	?	11.2µM*	?	·	POLI cherry-pick=?
CCc1ccc(C(C)NC(=O)Cn2cnc(C#N)n2)cc1 (centres undefined)	11.6%	·	·	·	·	·	·
O=C(CSc1ccc2c(c1)OCCCO2)Nc1ccccc1C(=O)c1ccccc1	27.2%	·	·	·	·	·	·
CCCc1nc(C(=O)N2CCC3(CCc4ccccc43)CC2)cs1	-3.6%	·	·	·	·	·	·
CC(C)NC(=O)c1ccc2c(c1)nc1n2CCN(CCO)C1	2.7%	·	·	·	·	·	·
Cc1ccc(Sc2oc(/C=C(/C#N)c3nc4ccccc4[nH]3)cc2Br)cc1	-11.8%	·	·	·	·	·	·
Cc1cc(C(=O)Nc2cccc3ccccc23)co1	172.2%	1.2%	-1.5	16.3%	3.2%	-6.6%	·
SMILES	12-LOX inh	Pol kappa inh	PI5P4K alpha inh	POLI inh	Pol beta inh	Pol eta inh	TbPGK inh	others
Cc1cc(C(=O)O)ccc1-c1ccc(/C=C2\SC(=O)N(CC(=O)Nc3ccc4c(c3)OCO4)C2=O)o1	?	·	·	·	-0.1%	·	·
CC1=C(C(=O)Nc2cccnc2)C(c2cccc(O)c2)n2nc(SCc3ccccc3)nc2N1 (centres undefined)	3.2%	-6.3%[60.1 µM]	·	79.4µM*	-18.3%	?	·	POLI cherry-pick=?
COc1cc(CC2COC(c3ccc(O)c(OC)c3)C2COC(C)=O)ccc1O (centres undefined)	?	22.4µM*	-94.0*	10µM*	6.31µM*	3.55µM*	8.19µM*
COc1ccc2noc3c2c1C(=O)c1ccccc1-3	13.0%	?	-13.5	?	·	?	·	POLI cherry-pick=?
Nc1ccc2cc3[nH]c4cc(N)ccc4c3nc2c1	?	15.8µM*	-58.9*	8.91µM*	·	4.47µM*	·	POLI cherry-pick=18.9*
COc1ccc(CC(=O)NCC(c2cccs2)S(=O)(=O)c2ccc(Cl)cc2)cc1 (centres undefined)	7.6%	-6.7%[60.1 µM]	·	-3.8%	7.94µM*	-25.4%	6.51µM*
CCC1(C)NC(=O)N(CC(=O)Nc2sc3c(c2C(=O)OC)CCCCC3)C1=O (centres undefined)	-13.5%	-8.7%	-17.5	9.5%	19.3%	-7.3%	·
CSc1ccc(/C=N/Nc2ccc(Cl)c(C(=O)O)c2)cc1	?	0.0%	-4.7	62.5%	-2.0%	-15.8%	·
Cc1ccc(NC(=O)c2ccc(-n3cnc(NC(=O)C(C)C)c3)cc2)cc1C	4.4%	·	·	·	·	·	·
CC1=C[C@@H](CN(C)CCO)[C@H](C(C)C)C[C@H]1Cc1nnc(-c2ccc(N(C)C)cc2)o1	51.1%[176 µM]	·	·	·	·	·	·
Cc1cc(=O)c(C(=O)Nc2nnc(C3CC3)s2)nn1-c1ccccc1Cl	-18.2%	·	·	·	·	·	·
Cc1ccc(N=C2NC(=O)S/C2=C\c2ccco2)cc1	?	-45.7%	-6.7	?	7.94µM*	-17.4%	·	POLI cherry-pick=67*
CCN1c2cc(C(=O)Nc3cccc(C(=O)OC)c3)ccc2C(=O)N2CCCCCC21 (centres undefined)	34.4%	·	·	·	·	·	·
CCN(CC)c1ccc(C(=C2C=CC(=[N+](CC)CC)C=C2)c2ccc(S(=O)(=O)O)cc2S(=O)(=O)[O-])cc1	?	-12.7%	-56.6*	?	·	20µM*	16.3µM*
COc1ccc(CC(=O)Nc2ccccc2-c2ccccc2)cc1	0.1%	·	·	·	·	·	·
